# Results taken from the supplement of paper PMC4166925.
# ± gives the standard deviation of the averaged measurements. Over roughly 33,000 sequences, “E-score (dimensionless, -0.5 to 0.5)” has its median near -0.046; the highest 2% begin near 0.36. This is one part of a sample in which the highest values are shown more often than they occur.
# Tested on: T1, SpTbr T-box DNA-binding domain (GST fusion)
# T1 sequence: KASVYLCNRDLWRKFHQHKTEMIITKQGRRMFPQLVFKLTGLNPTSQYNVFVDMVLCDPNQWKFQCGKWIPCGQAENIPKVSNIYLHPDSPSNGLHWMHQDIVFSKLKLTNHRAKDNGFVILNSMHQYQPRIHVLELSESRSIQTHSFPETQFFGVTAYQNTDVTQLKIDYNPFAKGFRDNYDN
# Experiment: PBM E-score of 8-mer (E-score (dimensionless, -0.5 to 0.5)); Tbr is Tbrain of the sea star Patiria miniata (Pm) or the sea urchin Strongylocentrotus purpuratus (Sp); higher = stronger binding preference
# Details: the construct has about 5 more residues each side
# Method: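 Universal protein-binding microarray (Agilent AMADID 016060, 60-bp probes with a 35-bp variable region) incubated with 200 nM GST-fused Strongylocentrotus purpuratus Tbr T-box DNA-binding domain (residues 362-554) in PBS pH 7.5. Scored for every ungapped 8-mer (given with its reverse complement) as E-score (range -0.5 to 0.5; >0.45 counts as bound) and Z-score of median probe intensity. Two replicate arrays (datasets 1 and 2).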
# 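Further: protein at 200 nM in PBS on universal double-stranded arrays.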
row,Sequence,PBM E-score of 8-mer
1,CCATACCG,-0.115 ± 0.017
2,TACCGGAA,-0.116 ± 0.02
3,AGAATCGC,0.165 ± 0.045
4,GCATCTAA,-0.0797 ± 0.077
5,GATTCGCA,0.327 ± 0.014
6,TATATCAA,-0.174 ± 0.03
7,CCCGCTTC,0.139 ± 0.082
8,AAAGTGTT,0.416 ± 0.035
9,GCGAGAAC,0.393 ± 0.0087
10,CGTGAACA,0.3774 ± 0.003
11,ATGTGACA,0.409 ± 0.0051
12,ATTAGGAG,-0.247 ± 0.041
13,AGGCATTG,-0.17 ± 0.042
14,ACACACGA,-0.00198 ± 0.078
15,GATGTCAA,0.197 ± 0.0064
16,AACCCGTT,-0.0209 ± 0.077
17,ACTCACGG,0.061 ± 0.057
18,ACAAGGTC,0.202 ± 0.026
19,CGCTAACG,0.373 ± 0.0088
20,CGTTCAAG,-0.167 ± 0.0076
21,CTACGCGA,0.0131 ± 0.01
22,AGCTGTGG,0.129 ± 0.058

row,Sequence,PBM E-score of 8-mer
1,TCTTCACA,0.395 ± 0.015
2,CGTTCGTA,-0.134 ± 0.018
3,ACTGAGGA,-0.0611 ± 0.02
4,AGTAGCGC,0.224 ± 0.014
5,CTGTGGGA,0.105 ± 0.057
6,AGGCAGAC,-0.227 ± 0.0024
7,CGGTGATA,0.111 ± 0.0075
8,CGTCAAAG,0.228 ± 0.028
9,GCTGACAC,0.386 ± 0.039
10,CGCACAGC,0.122 ± 0.012
11,ACGCGCGC,0.189 ± 0.056
12,ATGTGTCG,0.385 ± 0.011
13,CACCTCCG,0.4516 ± 0.0039
14,TCAACAAA,-0.0651 ± 0.048
15,GGGCGCGA,0.422 ± 0.031
16,TGAGCGCA,0.00286 ± 0.049
17,CTAACTAG,0.0135 ± 0.086
18,CGAGGGTA,-0.211 ± 0.033
19,CACAAACC,-0.19 ± 0.028
20,CTCACCGA,0.0544 ± 0.017
21,ACTGACAC,0.349 ± 0.011
22,ACTTTCAA,0.0855 ± 0.0062

row,Sequence,PBM E-score of 8-mer
1,ATTCAAGG,-0.262 ± 0.017
2,ACACCTGA,0.4627 ± 0.0023
3,AGTCCTGG,-0.262 ± 0.021
4,AATAGCCC,-0.194 ± 0.016
5,AGGGTGCG,0.402 ± 0.01
6,GCGTGAAA,0.4597 ± 0.0039
7,AACTAGGC,-0.0665 ± 0.022
8,AGCTAGCG,0.0935 ± 0.042
9,ACTGTCAC,0.35403 ± 0.00029
10,CGTTAACC,0.113 ± 0.07
11,CTTTTTTC,-0.0265 ± 0.039
12,CTCACGCC,0.397 ± 0.039
13,CGAGTTAA,0.193 ± 0.008
14,GCAGGTGA,0.414 ± 0.011
15,CAAGTGCG,0.395 ± 0.02
16,GAACTTCA,-0.0825 ± 0.021
17,GTGTAAAC,0.367 ± 0.02
18,CCACCTCC,0.324 ± 0.0077
19,ACTTACAC,0.251 ± 0.075
20,AAGTGGTA,0.083 ± 0.018
21,TCCTATCA,-0.0124 ± 0.0011
22,CCGATAAA,-0.0119 ± 0.097

row,Sequence,PBM E-score of 8-mer
1,AAAGGTCC,0.0265 ± 0.0014
2,AAGTGCGT,0.203 ± 0.018
3,ACCAGACT,-0.1941 ± 0.0019
4,ATGACCTA,-0.132 ± 0.046
5,CACTAGCG,0.139 ± 0.072
6,CAAGCACC,0.0313 ± 0.011
7,CCTAGGCC,-0.0372 ± 0.013
8,CAAGTGGG,0.265 ± 0.022
9,AAACATTC,-0.0068 ± 0.0056
10,AGCATCTG,-0.116 ± 0.028
11,GCGAATAC,0.228 ± 0.018
12,CAGGTGCA,0.265 ± 0.028
13,AGGTGGTA,0.405 ± 0.011
14,AATCGCAT,0.113 ± 0.0034
15,TACACCGA,0.118 ± 0.1
16,GTCGCAAA,0.0958 ± 0.038
17,ACTGACTC,0.0022 ± 0.0015
18,CACCTTGA,0.367 ± 0.042
19,ATGTCACG,0.204 ± 0.017
20,AAAGCAGT,-0.167 ± 0.049
21,AGTGAGAC,0.169 ± 0.04
22,TTATTGAA,-0.142 ± 0.024

row,Sequence,PBM E-score of 8-mer
1,CGCCACAA,0.0762 ± 0.081
2,TAGGCGAA,0.0827 ± 0.01
3,CGTTCACA,0.418 ± 0.0069
4,ATGGGGGG,-0.172 ± 0.0088
5,CCACACCC,0.414 ± 0.024
6,ATCAAGAA,-0.219 ± 0.094
7,TCACACGA,0.387 ± 0.0091
8,CTTCACGC,0.409 ± 0.01
9,CTGTGTGA,0.341 ± 0.0081
10,CAAAGGTA,-0.0771 ± 0.04
11,CCCGATAA,0.0927 ± 0.11
12,AGGTGGGC,-0.0803 ± 0.021
13,AGTGCTAA,0.412 ± 0.015
14,CACGCCCC,0.24 ± 0.013
15,GGTGATAC,0.221 ± 0.028
16,ACGAAAGA,-0.0823 ± 0.0021
17,CGCACCCA,0.372 ± 0.029
18,ACAGAGGG,-0.118 ± 0.029
19,AGCGAACG,0.0538 ± 0.025
20,AAGGCGCT,0.306 ± 0.035
21,AACACATA,0.345 ± 0.029
